Compounds with a hit are over-represented: about 4.7% of the library has one in this group of screens.
D1 potentiator = enhances dopamine response at the human D1 receptor; HEK293 TREx D1 cells, calcium flux, dopamine EC20 potentiation; potentiation, % at 10 µM; 360,000 compounds, 0.036% hits; in the data active = potentiation above about 30%; also: 0% is about no effect
TRHR ag = TRH receptor (human) agonism; TRHR cells, calcium flux fluo-8, FDSS agonist mode; activation, % at 2 µM; 360,000 compounds, 0.18% hits; AID 493084; also: 0% is about no effect
Target sequence (P34981 whole entry, looked up): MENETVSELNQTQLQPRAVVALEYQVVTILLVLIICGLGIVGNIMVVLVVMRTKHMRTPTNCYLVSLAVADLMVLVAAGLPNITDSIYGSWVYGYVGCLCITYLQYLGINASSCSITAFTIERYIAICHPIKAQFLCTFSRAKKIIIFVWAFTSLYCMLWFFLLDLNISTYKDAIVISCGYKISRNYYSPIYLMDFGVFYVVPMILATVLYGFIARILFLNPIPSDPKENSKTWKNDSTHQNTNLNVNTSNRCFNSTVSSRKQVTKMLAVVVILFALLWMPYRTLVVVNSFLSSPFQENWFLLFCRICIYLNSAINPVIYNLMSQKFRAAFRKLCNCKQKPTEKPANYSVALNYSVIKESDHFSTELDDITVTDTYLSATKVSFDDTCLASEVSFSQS
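TRHR-expressing cells, plated overnight in medium with 10% serum, were loaded with fluo-8 calcium dye at room temperature. After a 10 s baseline, library compound was pin-added and calcium release was recorded kinetically (ex 480/em 530) as agonist response.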
D1 antag = human D1 dopamine receptor antagonism; AID 504652; HEK293 TREx D1 cells, calcium flux, dopamine EC80; hits give low values; P21728; activity change, negative = inhibition, % at 10 µM; 360,000 compounds, 3.2% hits; in the data active = activity change below about -30%; also: % is scaled to controls: 0 for no effect and ±100 for the full control effect
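After overnight tetracycline induction at 30 C, force-coupled D1 HEK293 cells took up a no-wash calcium dye at room temperature. Compounds were added and monitored 180 s, and the response to EC80 dopamine was then recorded.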
TRHR enhancer = allosterically enhances the human TRH receptor | TRHR cells, fluo-8 calcium fluorescence, EC20 TRH enhancement | enhancement, % at 2 µM | 360,000 compounds, 0.66% hits | AID 493056; in the data active = enhancement above about 30%; also: 0% is about no effect
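Enhancer read-out: after compound pinning and an initial kinetic agonist-mode read, an EC20 of TRH (10 nM final) was injected and fluo-8 calcium signal (Ex 480/Em 530) followed at 1 s/cycle for 100 cycles in TRHR-expressing cells.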
D1 ag = human D1 receptor agonism; HEK293 T-REx D1 cells, calcium flux, agonist mode; P21728; activation, % at 2 µM; 360,000 compounds, 1% hits; also: 0% is about no effect
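Tetracycline-induced HEK293 TREx D1 cells, force-coupled to calcium signalling, were dye-loaded with a no-wash calcium kit. Compound was pin-added after a 10 s baseline. Fluorescence was read kinetically at 1 cycle/s for 180 s, with calcium rises flagged as agonism.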
* = called active by the depositor; ! = not confirmed by another sample. Rule as the data show it, unless noted: active = activation above about 30%; inactive = the rest.

Nc1nc(-c2ccc(Cl)cc2)nc(-c2ccc(Cl)cc2)n1 was read as D1 potentiator -3, TRHR ag 0, D1 antag -35*, TRHR enhancer -2 and D1 ag 1.
For O=C(C1CCN(S(=O)(=O)c2cccc3nsnc23)CC1)N1CCc2ccccc2C1 the results were D1 potentiator -14, TRHR ag -1, D1 antag -44*, TRHR enhancer -4 and D1 ag 2.
For O=S(=O)(c1ccc2c(c1)OCCO2)N1CCN(c2ncnc3sccc23)CC1 the results were D1 potentiator -4, TRHR ag 0, D1 antag -32*, TRHR enhancer -7 and D1 ag 13.
`CCc1oc(C(=O)OC)cc1CSC(=N)N` gave D1 potentiator -7, TRHR ag -1, D1 antag -23, TRHR enhancer -3 and D1 ag 5.
Screening CCOc1ccc(C(=O)Nc2ccc(N3CCN(C)CC3)cc2)cc1 returned D1 potentiator -7, TRHR ag 0, D1 antag -24, TRHR enhancer 15 and D1 ag 3.
`CCOc1ccccc1CNC(=O)Cn1ncn2nc(-c3cccs3)cc2c1=O` gave D1 potentiator -1, TRHR ag 0, D1 antag 10, TRHR enhancer -5 and D1 ag 0.
Screening CCCCNC(=O)c1ccc(CS(=O)(=O)c2ccc(C)cc2)o1 returned D1 potentiator -7, TRHR ag -1, D1 antag 2, TRHR enhancer -1 and D1 ag 0.
Screening Cc1cc(C)c2c(c1)-c1c(ssc1=S)C(C)(C)N2C(=O)CSc1nncn1C returned D1 potentiator 4, TRHR ag -1, D1 antag 14, TRHR enhancer -6 and D1 ag 39*.
COc1ccc2[nH]cc(CCNC(=O)Nc3ccccc3)c2c1 was read as D1 potentiator -7, TRHR ag 4, D1 antag -34*!, TRHR enhancer -5 and D1 ag 4.
`Nc1nnn(CC(=O)N/N=C/c2cccc(Cl)c2)n1` gave D1 potentiator -12, TRHR ag -1, D1 antag 0, TRHR enhancer -4 and D1 ag 4.
For COc1ccc(COCC(O)CN2CCN(S(=O)(=O)c3ccc(C(C)C)cc3)CC2)cc1 (configuration not stated) the results were D1 potentiator 0, TRHR ag 1, D1 antag -30*, TRHR enhancer -1 and D1 ag 6.
Screening CCc1cccc(NC(=O)c2ccc3c(c2)N(Cc2cccc(Cl)c2)C(=O)c2ccccc2S3=O)c1 (configuration not stated) returned D1 potentiator -3, TRHR ag 1, D1 antag 13, TRHR enhancer 6 and D1 ag 4.
CCCCNC(=S)N(CCN(C)C)Cc1cc2cc3c(cc2[nH]c1=O)OCCO3 was read as D1 potentiator -8, TRHR ag -1, D1 antag -2, TRHR enhancer 2 and D1 ag 1.
O=c1cc(CSc2n[nH]c(-c3ccccc3)n2)[nH]c2ccccc12 was read as D1 potentiator -1, TRHR ag 0, D1 antag -20, TRHR enhancer 8 and D1 ag -1.
Screening CCN(CC(=O)NC1CCS(=O)(=O)C1)S(=O)(=O)c1cc(C)ccc1C (configuration not stated) returned D1 potentiator -12, TRHR ag 0, D1 antag -55*, TRHR enhancer -2 and D1 ag 0.
`CCOc1ccc(-n2c(=O)c3c(C)c(C)sc3n(CC(=O)N3CCC(C)CC3)c2=O)cc1` gave D1 potentiator 2, TRHR ag -1, D1 antag -4, TRHR enhancer -8 and D1 ag -1.
Screening CCN1CCN(CCCOc2ccccc2-c2ccccc2)CC1 returned D1 potentiator -4, TRHR ag 1, D1 antag -9, TRHR enhancer 27 and D1 ag 17.
Screening O=C(NC1CCCCC1)C1CCCN(S(=O)(=O)c2cccc3cccnc23)C1 (configuration not stated) returned D1 potentiator -10, TRHR ag -1, D1 antag -30*, TRHR enhancer -2 and D1 ag 0.
Screening COc1ccc(S(=O)(=O)Nc2ccc(CC#N)cc2)cc1 returned D1 potentiator -2, TRHR ag 0, D1 antag -33*, TRHR enhancer -3 and D1 ag 6.
Screening COc1ccc(CNC(=O)Cn2nc3c(cc2=O)CCCC3)cc1 returned D1 potentiator -7, TRHR ag 0, D1 antag 14, TRHR enhancer -3 and D1 ag 2.
`COc1ccc(CCNC(=O)C2=CCN(S(=O)(=O)c3ccc(F)cc3)CC2)cc1OC` gave D1 potentiator 1, TRHR ag 0, D1 antag -1, TRHR enhancer -1 and D1 ag 0.
Screening O=c1[nH]c(CSc2nc3ccccc3[nH]2)nc2c1cnn2-c1ccccc1 returned D1 potentiator -6, TRHR ag 0, D1 antag -37*, TRHR enhancer 1 and D1 ag 16.
For Cc1cc(C)c2c(C)nn(-c3ccccc3)c2n1 the results were D1 potentiator 4, TRHR ag -1, D1 antag 1, TRHR enhancer -10 and D1 ag 37*.
For CCOC(=O)/C(C#N)=C\C=C1C=CN(C)C=C1 the results were D1 potentiator -3, TRHR ag 19, D1 antag -20, TRHR enhancer 0 and D1 ag 45*.
`COc1ccc(CCNC(=O)C2CC(c3ccc([N+](=O)[O-])cc3)=NO2)cc1` (configuration not stated) gave D1 potentiator -5, TRHR ag 0, D1 antag -3, TRHR enhancer 0 and D1 ag 7.
Screening COc1cccc(NC2=CC(c3ccc(C(C)C)cc3)N(c3cccc(OC)c3)C2=O)c1 (configuration not stated) returned D1 potentiator 2, TRHR ag 2, D1 antag 0, TRHR enhancer 5 and D1 ag -1.
`O=C(CCC(=O)N1CCOc2ccccc21)NCCCN1CCCCC1` gave D1 potentiator -8, TRHR ag 0, D1 antag 5, TRHR enhancer 0 and D1 ag 1.
CC1CCCN(C(=O)CCS(=O)(=O)c2ccc3c(c2)NC(=O)C(C)S3)C1 (configuration not stated) was read as D1 potentiator -8, TRHR ag 0, D1 antag -16, TRHR enhancer 0 and D1 ag 7.
Screening O=C(Nc1ccccc1)Nc1ccc(F)c([N+](=O)[O-])c1 returned D1 potentiator -11, TRHR ag 3, D1 antag -48*, TRHR enhancer -7 and D1 ag 30.

Compound activity (PubChem BioAssay)
